# Assay results taken from PubChem BioAssay (NCATS).
# Where “and” joins values, the source holds several entries; their conditions need not be identical. Identical values can stand only once. Records with an inconclusive call do not appear. A number with no mark means an inactive call. Calls of active or inactive are those of the source. Calls follow the shape of the dose curve; as a rule, active = well fitted cell-killing curve with a large enough effect; inconclusive = small, poorly fitted or top-dose-only effect; inactive = flat fitted curve, though single readings scatter.
# Experiment: Cellular viability qHTS for adrenocortical cancer (ACC) cell line SW-13 (AID 1963989); also: nearly all actives have a fitted effect of over 65% in size;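 as to activity (max response): cells grown in serum-free medium with ITS supplement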
# Conditions: SW-13 ACC cells viability, CellTiter-Glo, 48 h; activity (max response): active compounds read low
# Source text: PI: Naris Nilubol, MD Surgical Oncology Program, National Cancer Institute (NCI) National Institute of Health (NIH), Bethesda, Maryland Adrenocortical cancer (ACC) is a rare malignancy with poor survival outcomes and few treatment options. Currently, mitotane is the only FDA-approved therapy for ACC. Although adjuvant radiation therapy is rarely utilized, it has the potential to improve survival in select cases. Through a quantitative high-throughput drug screen (qHTS), we identified auranofin (AF), a thioredoxin reductase (TXNRD) inhibitor, as a promising candidate drug. This study aims to evaluate whether AF can enhance the efficacy of radiation therapy in the treatment of ACC. Two human ACC cell lines, SW-13 and NCI-H295R, were screened using the National Center for Advancing Translational Sciences (NCATS) Pharmaceutical Collection (NPC) and the Mechanism Interrogation PlatE (MIPE) library (~4,991 compounds). CellTiter-Glo (Cat # G7570, Promega, Madison, WI) was utilized to measure cell viability. Described herein are the results of the corresponding viability assay.
# PROTOCOL TABLE (as described by Inglese J, Shamu CE and Guy RK. 2007) SEQUENCE No. (e.g., 1, 2, 3, etc.); […] (e.g., Cells, Incubation, Reagent, etc.); VALUE; DESCRIPTION. 1; Cells; 5 uL; white, solid-bottom, 1536-well tissue-culture treated plates. 2; Time; overnight culture at 37C with 5% CO2. 3; Compounds and control; 23 nL; Kalypsis pin tool (Wako USA) equipped with a 1536-well pin head to transfer to the assay plates. 4; Time; 48 hours; 37C with 5% CO2. 5; Reagent; 4 uL; CellTiter-Glo luminescent substrate mix. 6; Time; 20 min at room temperature. 7; Detection; Luminescence; ViewLux plate reader NOTES (numbers refer to Sequence numbers above) 1. SW13 cells were harvested from a T175 flask and resuspended in ITS-supplemented DMEM serum-free medium at a concentration of 300 000 cells/mL. Then 5 uL of resuspended cells were dispensed into each well of white, solid-bottom, 1536-well tissue-culture-treated plates using a multidrop combi dispenser. The plates were covered with stainless steel gasket lids. 2-3. The plates were cultured overnight at 37C with 5% CO2. Twenty-three nL of compounds (eight selected concentrations from the NPC / MIPE) or positive control (10 mM stock of bortezomib) in DMSO was transferred to each well of the assay plate using a pin tool (Kalypsys, San Diego, CA, USA). The final concentration of the compounds in the 5 uL assay volume ranged from 0.5 nM to 46 uM. 4-6. After 48 hours of incubation at 37C and 5% CO2, 4 uL of CellTilter-Glo luminescent substrate mix (Promega, Madison, WI, USA) was added to each well. Then the plates were incubated for 20 minutes at room temperature. 7. After incubation, luminescence was measured using a ViewLux plate reader (PerkinElmer, Waltham, MA, USA) with a clear filter was used to measure the number of metabolically competent cells. To determine compound activity in the qHTS assay, the titration-response data for each sample was plotted and modeled by a four-parameter logistic fit yielding IC50 and efficacy (maximal response) values. […] REFERENCES: Inglese J, Shamu CE and Guy RK, Reporting data from high throughput screening of small molecule libraries, Nature Chemical Biology, 2007, 3(8): 438-441. doi.org/10.1038/nchembio0807-438.
# % is scaled to controls: 0 for no effect and ±100 for the full control effect.
Compound,activity (max response),Potency
CC1(C)CNc2cc(NC(=O)c3cccnc3NCc3ccncc3)ccc21,-22.3%,–
COc1ccc2nc(S(=O)Cc3ncc(C)c(OC)c3C)[nH]c2c1 (stereo not given),-12.3%,–
CCOC(=O)c1cccc(N)c1,-1.69%,–
CCC1CCCCN1C(=O)n1ncc(C(O)(c2ccccc2)c2ccccc2)n1 (stereo not given),–,15.8 µM (active)
CS(=O)(=O)c1ccc([C@@H](O)[C@@H](CO)NC(=O)C(Cl)Cl)cc1,-8.84%,–
Cc1cc(=O)c2c(O)c3c(O)cc(=O)c4c3c3c(cc(O)c1c23)C(C)(C)C=4O,–,1.78 µM (active)
Cc1sccc1Br,-3.04%,–
CNC[C@H](O)c1cccc(O)c1,10.6% and -8.09%,–
Cc1ccccc1-n1c(Cn2nc(-c3cccc(O)c3)c3c(N)ncnc32)nc2cccc(C)c2c1=O,-11.8%,–
COC(=O)[C@@H]1CC2=CC(=O)CC[C@]2(C)[C@@]23O[C@@H]2C[C@@]2(C)[C@@H](CC[C@@]24CCC(=O)O4)[C@H]13,-0.519% and -3.74%,–
OCCc1ccccc1,10.1%,–
CC1(C)[C@@H](O)CC[C@]2(C)[C@H]3C(=O)C=C4[C@@H]5C[C@@](C)(C(=O)O)CC[C@]5(C)CC[C@@]4(C)[C@]3(C)CC[C@@H]12,3.49%,–
O[C@@H](COc1cccc2ncccc12)CN1CCN(C2c3ccccc3[C@@H]3[C@H](c4ccccc42)C3(F)F)CC1 (stereo not given in full),–,20.6 µM (active)
OC[C@H]1O[C@@H](O[C@@H]2[C@@H](CO)O[C@](O)(CO)[C@H]2O)[C@H](O)[C@@H](O)[C@H]1O,1.01% and 4.87%,–
C[Se]CCC(N)C(=O)O (stereo not given),-4.29%,–
CCn1nc(C(=O)O)c(=O)c2cc3c(cc21)OCO3,1.15%,–
CN1CCN(CCCN2c3ccccc3Sc3ccc(C(F)(F)F)cc32)CC1,–,20.6 µM (active) and 25.1 µM (active)
CCOC(=O)[C@H]1O[C@@H]1C(=O)N[C@@H](CC(C)C)C(=O)NCCC(C)C,-2.38%,–
CNc1nc(Nc2ccc(C(=O)N3CCOCC3)cc2OC)ncc1Cl,-6.87%,–
COc1ccc(/C=N/NC(=O)c2ccncc2)cc1OC,-2.5%,–

Compound,activity (max response),Potency
CC(C)COC(=O)c1ccc(N)cc1,4.68%,–
Cn1cnc2c(F)c(Nc3ccc(Br)cc3F)c(C(=O)NOCCO)cc21,–,17.8 µM (active)
CS(=O)(=O)c1ccc(C(=O)Nc2ccc(Cl)c(-c3ccccn3)c2)c(Cl)c1,-0.792%,–
CCn1ccc(NS(=O)(=O)c2ccc(N)cc2)nc1=O,11.1%,–
O=C(CCN1CCN(C(=O)OCc2cc(Cl)cc(Cl)c2)CC1)c1ccc2[nH]c(=O)oc2c1,-15.7%,–
O=C1c2c(O)ccc(O)c2C(=O)c2c(NCCNCCO)ccc(NCCNCCO)c21,–,1.16 µM (active) and 2.51 µM (active)
Cn1cncc1[C@@](N)(c1ccc(Cl)cc1)c1ccc2c(c1)c(-c1cccc(Cl)c1)cc(=O)n2C,-19.2%,–
N#C/C(=C1\SCC(c2ccccc2Cl)S1)n1ccnc1 (stereo not given),-13.5%,–
C[C@]12CCC3=C4CCC(=O)C=C4CC[C@H]3[C@@H]1CC[C@@]2(O)CC#N,0.0754%,–
Oc1ccc(Cl)cc1Cc1cc(Cl)ccc1O,–,5.17 µM (active)
C[C@H]1[C@H]2CC[C@H]3[C@@H]4CC=C5C[C@@H](N(C)C)CC[C@]5(C)[C@H]4CC[C@]23CN1C,-17.7%,–
COc1cc(/C=C/C(N)=O)cc(OC)c1OC,17.9%,–
COc1cc(N)c(Cl)cc1C(=O)NC1CCN(CCCOc2ccc(F)cc2)CC1OC (stereo not given),-12.2%,–
Cc1c(NC(=O)c2cc(C(N)=O)nc3cc(F)ccc23)c(C(F)(F)F)nn1Cc1ccc(C#N)cc1,-7.79%,–
COc1ccc2c(c1)[C@]1(C[C@H]1c1ccc3c(/C=C/c4ccc(CN5C[C@@H](C)O[C@@H](C)C5)cc4)n[nH]c3c1)C(=O)N2,–,14.1 µM (active)
CC1=C2[N-][C@H]([C@H](CC(N)=O)[C@@]2(C)CCC(=O)NC[C@@H](C)OP(=O)([O-])O[C@H]2[C@@H](O)[C@@H](n3cnc4cc(C)c(C)cc43)O[C@@H]2CO)[C@]2(C)N=C(C(C)=C3N=C(C=C4N=C1[C@@H](CCC(N)=O)C4(C)C)[C@@H](CCC(N)=O)[C@]3(C)CC(N)=O)[C@@H](CCC(N)=O)[C@]2(C)CC(N)=O.O.[Co+2],-17.2%,–
COC(=O)N(C)c1c(N)nc(-c2nn(Cc3ccccc3F)c3ncccc23)nc1N,-4.16%,–
NCCCC[C@H](NC(=O)[C@@H](NC(=O)[C@H](Cc1c[nH]c2ccccc12)NC(=O)[C@H](CCCCN)NC(=O)[C@H](CCCCN)NC(=O)[C@H](Cc1c[nH]c2ccccc12)NC(=O)[C@H](Cc1c[nH]c2ccccc12)NC(=O)[C@H](CCCCN)NC(=O)[C@@H](N)CCCCN)C(c1ccccc1)c1ccccc1)C(N)=O,–,31.6 µM (active)
COc1c2occc2c(OC)c2c(=O)cc(C)oc12,12.7%,–
OC[C@@H](O)[C@@H](O)[C@H](O)[C@H](O)CO,-5.63%,–
